Screens: PubChem BioAssay, National Center for Advancing Translational Sciences (NCATS)
In the library only some 5.6% were active in any assay of this set; here they are far more common.
VP16 counter: inhibits Gal4-VP16 luciferase reporter, ROR gamma counter-screen | Drosophila S2 Gal4-VP16 UAS-luciferase, luminescence, 20 h | Potency, µM (doses to about 53.6 µM), most hits filed as inhibitors | actives 3.5% (n = 310,000);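 further: Gal4-VP16 expression switched on by copper sulfate through the metallothionein promoter; nearly all actives have a fitted effect of over 50% in size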
Six1-Eya2 inh: inhibitors of human Six1/Eya2 interaction; Q15475+O00167; AlphaScreen GST-Six1/His-Eya2 binding, biochemical; hits give low values; AID 651725; activity change, % (no concentration beside the values); actives 0.56% (n = 360,000); in the data active means activity change below about -65%; inconclusive means mostly about -30% to -63%
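AlphaScreen luminescence read after one hour at 37 °C in darkness. Pin-transferred compounds met GST-Six1 and His-Eya2 protein (5X stock 250 nM/500 nM) plus glutathione donor and Ni-chelate acceptor beads (5X, 50 ug/mL).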
CtBP-E1A inh: blocks the CtBP interaction with E1A | AlphaScreen GST-E1A/His-CtBP binding, 1536-well; hits give low values | activity change, % (test concentration not listed) | actives 0.49% (n = 340,000) | AID 651724; in the data active means activity change below about -65%; inconclusive means mostly about -30% to -63%
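Protein mix (5X: 125 nM each GST-E1A, His-CtBP) was incubated with pinned compound 2 h at 37 deg C in dark, in 50 mM Tris pH 8.0 buffer with 300 mM NaCl. Glutathione donor and nickel acceptor beads followed; AlphaScreen signal read after 1 h.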
PKM2 act: activators of human pyruvate kinase M2 | purified PKM2, Kinase-Glo ATP luminescence, activation; response scale: 0% is enzyme alone, no compound | Potency, µM (top dose mostly 57.5 µM), actives largely listed as activators | actives 0.34% (n = 260,000) | AID 1631; further: nearly all actives have a fitted effect of over 55% in size
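ATP formation by purified human PK-M2, quantified via coupled luciferase luminescence after 1 h at room temperature with 0.1 mM ADP and 0.5 mM PEP final.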
RORgamma inh: inhibitors of mouse ROR gamma transcriptional activity. Drosophila S2 Gal4-RORgamma UAS-luciferase reporter, 20 h. Potency, µM (top dose mostly 53.6 µM), usual class: inhibitors. actives 5.4% (n = 310,000); further: nearly all actives have a fitted effect of over 60% in size
Target sequence (P51450 whole entry, looked up, the tested form may be a part): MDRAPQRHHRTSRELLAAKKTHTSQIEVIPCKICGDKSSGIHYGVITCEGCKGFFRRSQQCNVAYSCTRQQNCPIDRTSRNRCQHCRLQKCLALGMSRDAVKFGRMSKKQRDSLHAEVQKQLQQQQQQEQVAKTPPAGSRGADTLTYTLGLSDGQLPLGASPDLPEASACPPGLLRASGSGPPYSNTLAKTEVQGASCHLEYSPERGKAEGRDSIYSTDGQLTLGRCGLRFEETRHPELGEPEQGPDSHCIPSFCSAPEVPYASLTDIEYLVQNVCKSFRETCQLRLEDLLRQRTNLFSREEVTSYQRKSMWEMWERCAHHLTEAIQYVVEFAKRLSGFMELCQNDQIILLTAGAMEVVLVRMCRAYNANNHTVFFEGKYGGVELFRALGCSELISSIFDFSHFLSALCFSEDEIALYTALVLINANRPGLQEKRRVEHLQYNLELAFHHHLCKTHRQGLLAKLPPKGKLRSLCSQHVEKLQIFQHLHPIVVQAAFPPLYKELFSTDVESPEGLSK
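Drosophila S2 cells stably expressing Gal4-DBD/mouse RORγ fusion under metallothionein promoter plus UAS-luciferase; compound 1 h, then 700 uM CuSO4 induction for 20 h at ambient temperature; inhibition read as reduced luminescence.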
Each line names hits and unclear results; the compound was inactive in the other large screens. Unless noted, the call rests on the fitted dose curve; in most records, active means well fitted curve in the direction sought with a large enough effect; inconclusive means small, poorly fitted or top-dose-only effect, or another doubt; inactive means no such curve, though single readings can be large; an effect the other way counts as inactive or inconclusive.

CC(=O)Nc1ccc(NC(=O)CSc2nnc(NC(=O)c3cccc(F)c3)s2)cc1	VP16 counter inconclusive, Six1-Eya2 inh inconclusive, RORgamma inh 12.6µM
Cc1csc(NC(=O)/C=C/c2ccco2)n1	VP16 counter inconclusive, RORgamma inh inconclusive
Cn1c(=O)c2c(nc(NCc3ccc4c(c3)OCO4)n2Cc2ccccc2F)n(C)c1=O	VP16 counter 17.8µM
CC(C)(C)c1ccc(S(=O)(=O)Nc2ccc3c(c2)COC3=O)cc1	RORgamma inh inconclusive
CC1=NNC(=O)C1C(c1ccccc1)C1C(=O)NN=C1C (stereo not drawn)	none (no result: Six1-Eya2 inh, CtBP-E1A inh)
O=C(N/N=C\c1cn(-c2ccccc2)nc1-c1ccccc1)c1ccc(Br)o1	VP16 counter 4µM, RORgamma inh 1.4µM
Cc1cc(OC(F)F)ccc1NC(=S)NC1CCCC1	VP16 counter 7.1µM, RORgamma inh 2.5µM
O=C1CSc2cc(Cl)ccc2N1	none (no result: VP16 counter, PKM2 act, RORgamma inh)
C=CCn1c(CSc2ccccc2[N+](=O)[O-])n[nH]c1=S	none (no result: PKM2 act)
COc1ccccc1/C=C/C(=O)OCC(=O)NC(=O)NC1CCCC1	none (no result: VP16 counter, PKM2 act, RORgamma inh)
COc1ccc(CN(Cc2nc3ccccc3c(=O)[nH]2)C(=O)NC2CCCCC2)cc1	VP16 counter inconclusive, RORgamma inh 13µM
O=C(COc1ccccc1F)c1ccc(O)cc1O	VP16 counter inconclusive, RORgamma inh 3.2µM
CN(C)S(=O)(=O)c1cccc(NC(=O)CSc2cccc3cccnc23)c1	VP16 counter inconclusive, Six1-Eya2 inh -91.4, CtBP-E1A inh -91.1, PKM2 act inconclusive, RORgamma inh 10µM
COc1ccc(/C=N/Nc2cc(C)nc3ccc(Br)cc23)cc1	VP16 counter inconclusive, RORgamma inh 12.6µM (no result: PKM2 act)
Cc1ccc(NC(=O)c2noc3c2CCc2ccccc2-3)cc1	none
CC(NC(=S)Nc1cccc(C(F)(F)F)c1)C(C)(C)C (stereo not drawn)	VP16 counter 10µM, RORgamma inh 3.2µM
O=c1c2ccccc2nc(SCc2ccccc2)n1Cc1ccco1	none
Cc1ccc(C(=O)NCC(=O)NNC(=O)CN(C)S(=O)(=O)c2ccc(Cl)cc2)s1	none (no result: VP16 counter, PKM2 act, RORgamma inh)
Cn1nnc(NC(=S)NC(=O)c2ccco2)n1	VP16 counter 10µM, RORgamma inh inconclusive
Nc1ccc(O)cc1C(=O)OCC(=O)c1ccc(C2CCCCC2)cc1	VP16 counter inconclusive, Six1-Eya2 inh inconclusive, RORgamma inh 7.1µM
COc1ccc2[nH]cc(CCNc3cc(-c4ccccc4OC)ncn3)c2c1	none (no result: Six1-Eya2 inh, CtBP-E1A inh, PKM2 act)
COc1ccc(-c2nnc(SCc3ccc(C(=O)O)cc3)n2N)cc1	none
CCn1ccnc1CN(C)Cc1cn(-c2ccc(C)cc2)nc1-c1ccc(F)cc1	VP16 counter 15.8µM, RORgamma inh 2.82µM (no result: CtBP-E1A inh)
CCc1ccc(OCC(=O)NC(=S)Nc2ccc(Br)c(C)n2)cc1	none (no result: CtBP-E1A inh)
C=CCNC(=S)Nc1sc2c(c1C(=O)OCC)CC(C)(CC)OC2 (stereo not drawn)	VP16 counter inconclusive, RORgamma inh 2.8µM
COc1ccc(CCN(C)Cc2nc(Cc3ccc(OC)c(OC)c3)no2)cc1OC	none
CC1=C(O)C(=O)C(C2=C(O)C(=O)C(C)=C(O)C2=O)=C(O)C1=O	Six1-Eya2 inh -92, CtBP-E1A inh -85 (no result: VP16 counter, PKM2 act, RORgamma inh)
Cc1ncc([N+](=O)[O-])n1S(=O)(=O)c1cc(Cl)ccc1Cl	none
COc1ccccc1Nc1nc(N)nc(CN2CCCCCC2)n1	none
Brc1ccc(-c2nn3c(-c4ccccn4)nnc3s2)o1	Six1-Eya2 inh -77, CtBP-E1A inh -78
Nc1nc(N)c2sc3nc4c(cc3c2n1)CCC4	Six1-Eya2 inh -76.3, CtBP-E1A inh -84.0
S=C(NCc1ccco1)NC1CCCc2ccccc21 (stereo not drawn)	VP16 counter 13µM, RORgamma inh 4.5µM
CC(C)c1nnc(NC(=O)c2ccc3c(c2)OCO3)s1	VP16 counter inconclusive, RORgamma inh 6.3µM
CC(=O)Nc1ccc(-c2ccnc3c2CC(C(=O)Nc2cccnc2)O3)cc1 (stereo not drawn)	none (no result: VP16 counter, PKM2 act, RORgamma inh)
Cc1ccc([N+](=O)[O-])cc1NC(=O)c1ccccc1	none (no result: PKM2 act)
Cc1cc(N/N=C/c2ccc(F)cc2)nc(-n2nc(C)cc2C)n1	VP16 counter 0.316µM, RORgamma inh 0.0794µM
Cc1ccc(C)c(NC(=S)N(C)C)c1	none
c1ccc2nc(-c3nc4ccccc4o3)ccc2c1	VP16 counter 10µM
O=C1N/C(=N\N=C\c2cccnc2)SC1Cc1ccc(SC(F)F)cc1 (stereo not drawn)	VP16 counter 0.708µM, RORgamma inh 0.501µM
O=C(Cc1noc2ccccc12)NNC(=S)Nc1ccc(Cl)cc1	RORgamma inh 11µM
N=C1C(c2nc3ccccc3[nH]2)=C(O)CN1c1ccc(CC(=O)O)cc1	RORgamma inh inconclusive
CC1(C)CN=C(N(C(=O)Nc2ccccc2)c2ccccc2F)S1	none
CS(=O)(=O)c1ccc(-c2cn3cc(C(=O)O)ccc3n2)cc1	VP16 counter 10µM, RORgamma inh 7.9µM
CC1=NCCN1CCNC(=O)Nc1ccc(C(C)(C)C)cc1	none
O=C(NC(=S)NCCc1ccccc1)C1CCCCC1	VP16 counter 4µM, RORgamma inh 2.8µM
C=CC#CC1(O)CC(C)N(C)CC1C (stereo not drawn)	none
O=C(NCCc1ccccc1)c1cccc(N2CCCC2=O)c1	VP16 counter 10µM, RORgamma inh 11µM (no result: CtBP-E1A inh, PKM2 act)
Cc1ccc(NC(=S)NC2CCCC2)c(C)c1	VP16 counter 6.3µM, RORgamma inh 7.1µM
O=C(NN1CCCCCC1)c1ccccc1F	none (no result: VP16 counter, PKM2 act, RORgamma inh)
S=c1[nH]nc(-c2ccc(Br)cc2)n1Cc1ccccc1	VP16 counter 5.6µM, RORgamma inh 2.2µM
Cc1c(C(=O)N2CCOCC2)sc(NC(=O)CCl)c1C#N	VP16 counter inconclusive, RORgamma inh 13µM (no result: PKM2 act)
COc1c([N+](=O)[O-])cc(C(=O)NNC(=O)c2ccc(C)cc2)cc1[N+](=O)[O-]	none
CCOCCCNC(=S)NCCc1ccccc1	VP16 counter 13µM, RORgamma inh 11µM
CCOC(=O)c1c(NC(=S)Nc2ccccc2)sc2c1CCCCC2	VP16 counter 4µM, RORgamma inh 2.5µM
CCN(CC)S(=O)(=O)c1cc(NC(=O)CSc2nccn2C)ccc1C	none
CC(=O)Oc1ccc(Cn2cnc3cc4ccccc4cc32)cc1	none
O=C(N/N=C/c1ccco1)c1cc(-c2cccc(Br)c2)nc2ccccc12	VP16 counter 5.6µM, RORgamma inh 3.2µM
